Reference: the supplement of paper PMC6555819

Key:
Experiment in all cases: PBM binding z-score (relative to random genomic background probes); higher = stronger binding; sequences stand for … in GC…GCGATTGACAGCGTAGAATGAAGG
[1] = tested on: RARb homodimer (NR concentration 270 nM)
How it was run: (§1)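 Binding buffer was PBS pH 7.4 with 2% milk, 0.02% Triton X-100, 1 mM DTT, 0.2 mg/mL BSA and 0.4 mg/ml salmon testes DNA. In it, ligand-free nuclear receptor dimers were incubated 1 h on custom Agilent 4×180K protein-binding microarrays carrying double-stranded probes. Antibodies against each partner (one per run) detected binding, and z-scores were calculated against random background probes after regression normalization of scanned fluorescence.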

[2] = tested on: RARg:RXRa (NR concentration 270 nM, RXRa partner concentration 90 nM)
How it was run: as §1

[3] = tested on: RARg homodimer (NR concentration 270 nM)
How it was run: as §1

[4] = tested on: RXRa DBDmut IVT, anti-RXR (DBD mutation: RXRa K156A/R161A, NR concentration 90 nM)
How it was run: as §1

[5] = tested on: RXRa homodimer (NR concentration 180 nM)
How it was run: as §1

[6] = tested on: THRa:RXRa (NR concentration 90 nM, RXRa partner concentration 90 nM)
How it was run: as §1

[7] = tested on: THRa homodimer (NR concentration 90 nM)
How it was run: as §1

[8] = tested on: VDR:RXRa (NR concentration 270 nM, RXRa partner concentration 90 nM)
How it was run: as §1

[9] = tested on: VDR homodimer (NR concentration 270 nM)
How it was run: as §1

Sequence | PBM binding z-score [1] | PBM binding z-score [2] | PBM binding z-score [3] | PBM binding z-score [4] | PBM binding z-score [5] | PBM binding z-score [6] | PBM binding z-score [7] | PBM binding z-score [8] | PBM binding z-score [9]
TCGAGTAGATTAGTCGGGGCATTCAGCCAACATA | -0.464 | -0.658 | -0.665 | 0.38 | -0.393 | -0.269 | -0.485 | -0.0689 | -0.548
CAAACTAGGTCAAAGGTCTAAGTCGAGCCAACCA | 2.9 | 4.76 | 4.45 | 1.96 | 4.93 | 3 | 0.688 | 2.98 | 1.09
GCGACTGGGGCAAAGGAGGTTACCATAAGGTTGG | 1.87 | 1.1 | 1.14 | -0.468 | 1.12 | 3.4 | 0.609 | 1.26 | 0.291
GGAACGAGGGCATTCGAGTTGACAGCATGGCGAT | 0.801 | 1.2 | 1.69 | 3.06 | 0.845 | 3.83 | -0.733 | 3.41 | 2.99
CGTCCAAGGTCAATGGTCAGTGAAGAGATGACGG | 4.04 | 5.46 | 6.07 | 3.36 | 4.67 | 3.6 | 2.11 | 3.55 | 2.25
ATCACTAGGTAACCAAGTTCAGTGAATGCCGAAC | 1.26 | 0.732 | 0.632 | 0.466 | 0.53 | 1.32 | 0.313 | 3.92 | 2.41
CAGAGTAGGTTATGGGGCATTCAGGCAACGGTGA | 1.24 | 0.814 | 0.945 | -0.321 | 0.947 | 0.691 | 0.428 | 0.214 | 0.315
TTACCAAGGTGAGAGGTCGTTGATGCACGCCTTG | 1.97 | 2.58 | 1.3 | 0.404 | 3.24 | 2.6 | 1.11 | 2.25 | 1.66
TCTATTAGTTAAAGGGCAACCGACGAGTCCGTTT | 2.17 | 1.22 | 1.42 | 1.7 | 1.28 | 0.666 | -0.0439 | 1.46 | 1.77
TCTTGTAGATTAAGCAGGTTAAGAAAGCCTGAGT | 0.394 | -0.0145 | -0.457 | 0.673 | 0.377 | 0.509 | -0.386 | 0.313 | 0.113
TAGCCTAGGTCATTCAGGGGCCAGTATAGAAAGC | 3.29 | 6.13 | 4.44 | 1.6 | 2.84 | 3.45 | 0.509 | 3.26 | 1.32
CCTACTGGTCCAAAGGTCATTGATTCCAATGCTC | 4.86 | 5.09 | 4.49 | 2.23 | 5.45 | 3.31 | 1.49 | 4.83 | 2.58
ATCGAAAGGACGAAGGTGAGTATACCCACCCGAA | 0.646 | 1.11 | 1.26 | -0.397 | 0.555 | 0.23 | -0.316 | -0.276 | -0.271
TCTTGTAGATGAGCAGGTTAAGAAAGCTGGCCAA | -0.681 | -0.327 | -0.525 | -0.188 | 0.00792 | -0.277 | -0.72 | -0.0672 | -0.433
ACTTATGGGTCAACGAGGTTATAGCACGCGTATA | 3.67 | 5.04 | 5.1 | 1.92 | 5.18 | 3.79 | 1.03 | 7.43 | 2.82
ATATGTAGGTTAGCTGGGTTCATTCAGACTAGGC | 1.47 | 1.58 | 0.836 | 2.97 | 2.38 | 3.54 | 0.442 | 6.4 | 6.88
CCTCGGAGGACGGAAGGTCAGAGCTGTCCGCTTT | 2.97 | 2.49 | 2.14 | -0.0504 | 1.69 | 1.94 | -0.304 | 0.873 | -0.0606
CCATACAGGTGAAAGGTAACTCAGTCTGGTACGC | 0.92 | 1.41 | 0.917 | 0.261 | 2.32 | 1.08 | 0.069 | 0.988 | -0.101
TCATATAGGTGAAGGTGAAAGTCGAACGATATGA | 1.3 | 1.42 | 1.48 | 0.518 | 1.6 | 0.793 | -0.343 | 0.278 | -0.0365
CCAGACAGGTGCGAAGGTAACTCAGCCTCGATTA | -0.418 | -0.29 | -0.243 | 0.384 | -0.121 | -0.305 | -0.159 | -0.435 | -0.453
CGTCCATGGTCATAGGAGGTCAGTGAAGACAGAT | 3.47 | 2.87 | 2.8 | 0.0145 | 2.18 | 3.83 | 0.621 | 2.94 | 1.16
GATACAGGGTCAGTTAGAGGCCAGAGTATGGAAA | 3.21 | 5.99 | 4.52 | 1.88 | 3.67 | 2.73 | 0.565 | 2.97 | 1.51
ACTTACGGGTCAACGAGGTTATAGTACGCGTATA | 3.9 | 5.7 | 5.01 | 2.85 | 6.32 | 4.14 | 1.34 | 7.78 | 4.38
TCATATAGGTAAATGCTAGGTGAAATTCCGATCT | 0.107 | 0.506 | 0.4 | 1.46 | 0.811 | 1.29 | 0.404 | 0.761 | -0.0885
